Read-out in assay [1]: Epidermal growth factor receptor (EGFR), EGFR (gene 1956)
In words: BSK_hDFCGF_EGFR: BioMAP Diversity Plus: hDFCGF Assay for Epidermal growth factor receptor (EGFR) Biomarker Activity (AID 2283057). To be noted: primary human foreskin fibroblasts; actives raise or lower the signal. Put shortly:
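EGFR levels by ELISA in human dermal fibroblast cultures, 24 h post-treatment, fitted bidirectionally versus DMSO. Parallel wells stained with sulforhodamine B to detect overt cytotoxicity.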

Read-out in assay [2]: Interleukin-8 (IL8), CXCL8 (gene 3576)
In words: BSK_hDFCGF_IL8: BioMAP Diversity Plus: hDFCGF Assay for Interleukin-8 (IL8) Biomarker Activity (AID 2283058). To be noted: primary human foreskin fibroblasts; actives raise or lower the signal. Put shortly: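 Primary human foreskin fibroblasts (hDFCGF system) dosed with chemical; IL-8 measured by ELISA 24 hours later. Bidirectional curve fitting relative to DMSO baseline; cytotoxicity tracked in parallel cultures by SRB total protein staining.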

The nature of assay [3]: BSK_hDFCGF_Proliferation: Cell Proliferation Assessment in the BioMAP Diversity Plus: hDFCGF Assay (AID 2283059).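 Further: curves fitted for both rise and fall of signal versus DMSO baseline.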 The following applies: primary human foreskin fibroblasts. Put shortly: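 Sub-confluent human foreskin fibroblast cultures receive test chemical […]. Relative cell number is quantified by sulforhodamine B staining (0.1%, after 10% TCA fixation) at 560 nm, with bidirectional fitting referenced to DMSO.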

Read-out in assay [4]: Macrophage colony-stimulating factor (MCSF), CSF1 (gene 1435)
In words: BSK_hDFCGF_MCSF: BioMAP Diversity Plus: hDFCGF Assay for Macrophage colony-stimulating factor (MCSF) Biomarker Activity (AID 2283060). The following applies: primary human foreskin fibroblasts; actives raise or lower the signal. Put shortly: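 Human foreskin fibroblast primary cultures; M-CSF measured by ELISA 24 hours after chemical dosing. Bidirectional fitting relative to DMSO, with overt cytotoxicity tracked by parallel SRB total-protein staining (0.1% SRB, 10% TCA fixation, 560 nm).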

Assay [5] can be described thus: BSK_hDFCGF_SRB: Viability Assessment in the BioMAP Diversity Plus: hDFCGF Assay (AID 2283061).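 Further: cells exposed to compound for 24 h before the read.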 The following applies: primary human foreskin fibroblasts. Put shortly:
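Human foreskin fibroblasts in 96-well plates were treated 24 h. Total protein was measured by 0.1% SRB staining after 10% TCA fixation, read at 560 nm. Data were fitted bidirectionally against DMSO.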

Read-out in assay [6]: TIMP metallopeptidase inhibitor 1 (TIMP1), TIMP1 (gene 7076)
As to the kind of experiment: BSK_hDFCGF_TIMP1: BioMAP Diversity Plus: hDFCGF Assay for TIMP metallopeptidase inhibitor 1 (TIMP1) Biomarker Activity (AID 2283062). The following applies: primary human foreskin fibroblasts; actives raise or lower the signal. An outline of the steps: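 Human foreskin fibroblast primary cultures dosed for 24 h; secreted/surface TIMP-1 quantified by ELISA. Bidirectional curve fitting against DMSO baseline; cytotoxicity tracked in parallel cultures by SRB total-protein staining.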

Read-out in assay [7]: Monokine induced gamma interferon (MIG), CXCL9 (gene 4283)
In words: BSK_hDFCGF_MIG: BioMAP Diversity Plus: hDFCGF Assay for Monokine induced gamma interferon (MIG) Biomarker Activity (AID 2283063). The following applies: primary human foreskin fibroblasts; actives raise or lower the signal. An outline of the steps:
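MIG/CXCL9 measured by ELISA 24 h after dosing primary human skin fibroblasts. Activity fitted in both directions against DMSO controls. Cytotoxicity was checked in parallel cultures by SRB staining read at 560 nm.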

Read-out in assay [8]: Matrix Metallopeptidase 1 (MMP1), MMP1 (gene 4312)
In words: BSK_hDFCGF_MMP1: BioMAP Diversity Plus: hDFCGF Assay for Matrix Metallopeptidase 1 (MMP1) Biomarker Activity (AID 2283064). The following applies: primary human foreskin fibroblasts; actives raise or lower the signal. An outline of the steps:
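ELISA read-out of MMP1 from human foreskin fibroblasts (primary skin cells), 24 h post-dose. Gain or loss of signal was fitted bidirectionally versus DMSO negative control; cytotoxicity was checked by SRB in parallel cultures.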

Read-out in assay [9]: Vascular cell adhesion molecule 1 (VCAM1), VCAM1 (gene 7412)
As to the kind of experiment: BSK_hDFCGF_VCAM1: BioMAP Diversity Plus: hDFCGF Assay for Vascular cell adhesion molecule 1 (VCAM1) Biomarker Activity (AID 2283065). The following applies: primary human foreskin fibroblasts; actives raise or lower the signal. An outline of the steps:
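Human foreskin fibroblast primary cells dosed with chemical, VCAM-1 measured by ELISA at 24 h. Bidirectional curve fitting relative to DMSO as negative control/baseline.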

Read-out in assay [10]: Plasminogen activator inhibitor-1 (PAI1), SERPINE1 (gene 5054)
In words: BSK_hDFCGF_PAI1: BioMAP Diversity Plus: hDFCGF Assay for Plasminogen activator inhibitor-1 (PAI1) Biomarker Activity (AID 2283066). The following applies: primary human foreskin fibroblasts; actives raise or lower the signal. An outline of the steps: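 PAI-1 levels in human dermal foreskin fibroblasts were quantified by ELISA 24 h after dosing, with gain or loss analysed against DMSO. Overt cytotoxicity was checked by sulforhodamine B total-protein staining in parallel cultures.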

Read-out in assay [11]: Intercellular Adhesion Molecule 1 (ICAM1), ICAM1 (gene 3383)
In words: BSK_KF3CT_ICAM1: BioMAP Diversity Plus: KF3CT Assay for Intercellular Adhesion Molecule 1 (ICAM1) Biomarker Activity (AID 2283067). The following applies: primary human keratinocytes with fibroblasts; actives raise or lower the signal. Put shortly: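 Human keratinocyte–foreskin fibroblast co-culture was treated for 24 h. Cell-surface ICAM-1 was quantified by ELISA, fitted bidirectionally relative to DMSO. Cytotoxicity was checked in parallel cultures by SRB total-protein staining.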

Read-out in assay [12]: Interferon-gamma inducible Protein 10 (IP10), CXCL10 (gene 3627)
As to the kind of experiment: BSK_KF3CT_IP10: BioMAP Diversity Plus: KF3CT Assay for Interferon-gamma inducible Protein 10 (IP10) Biomarker Activity (AID 2283068). The following applies: primary human keratinocytes with fibroblasts; actives raise or lower the signal. An outline of the steps:
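ELISA read-out of IP-10 after 24 h chemical dosing of human skin primary co-culture (keratinocytes, foreskin fibroblasts). Gain or loss of signal relative to DMSO, bidirectional curve fit.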

Assay [13] is described as follows: BSK_KF3CT_SRB: Viability Assessment in the BioMAP Diversity Plus: KF3CT Assay (AID 2283069).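 Further: read 24 h after compound addition.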 The following applies: primary human keratinocytes with fibroblasts. An outline of the steps:
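SRB read-out at 560 nm (0.1% stain, TCA-fixed cells) gauges overt cytotoxicity in a human skin keratinocyte–fibroblast co-culture 24 h post-dosing. Signal change was fitted bidirectionally relative to DMSO control.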

Read-out in assay [14]: Interleukin-1 alpha (IL1a), IL1A (gene 3552)
In words: BSK_KF3CT_IL1a: BioMAP Diversity Plus: KF3CT Assay for Interleukin-1 alpha (IL1a) Biomarker Activity (AID 2283070). The following applies: primary human keratinocytes with fibroblasts; actives raise or lower the signal. An outline of the steps: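 Primary skin co-culture (keratinocytes, foreskin fibroblasts), 24 h exposure; ELISA for IL-1a; bidirectional curve fit vs DMSO.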

Read-out in assay [15]: TIMP metallopeptidase inhibitor 2 (TIMP2), TIMP2 (gene 7077)
In words: BSK_KF3CT_TIMP2: BioMAP Diversity Plus: KF3CT Assay for TIMP metallopeptidase inhibitor 2 (TIMP2) Biomarker Activity (AID 2283071). The following applies: primary human keratinocytes with fibroblasts; actives raise or lower the signal. An outline of the steps:
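TIMP-2 measured by ELISA at 24 h in human keratinocyte/fibroblast primary co-cultures exposed to chemicals. Both increases and decreases were fitted against DMSO. Parallel cultures were stained with SRB for total protein as an overt-cytotoxicity check.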

Read-out in assay [16]: Transforming growth factor beta 1 (TGFb1), TGFB1 (gene 7040)
In words: BSK_KF3CT_TGFb1: BioMAP Diversity Plus: KF3CT Assay for Transforming growth factor beta 1 (TGFb1) Biomarker Activity (AID 2283072). To be noted: primary human keratinocytes with fibroblasts; actives raise or lower the signal. An outline of the steps: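 ELISA quantifies TGF-b1 at 24 h post-dose in a primary human skin co-culture of keratinocytes and fibroblasts, with gain or loss judged against DMSO. Parallel SRB total-protein staining flags overt cytotoxicity.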

Read-out in assay [17]: C-C motif chemokine 2 (Homo sapiens) (UniProt P13500)
As to the kind of experiment: BSK_KF3CT_MCP1: BioMAP Diversity Plus: KF3CT Assay for Monocyte Chemoattractant Protein 1 (MCP1/CCL2) Biomarker Activity (AID 2283073). The following applies: primary human keratinocytes with fibroblasts; actives raise or lower the signal. Put shortly: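 Human keratinocyte–foreskin fibroblast co-culture; MCP-1 measured by ELISA 24 h after dosing. Bidirectional fit vs DMSO; cytotoxicity tracked by SRB total protein in parallel cultures.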

Read-out in assay [18]: Matrix Metallopeptidase 9 (MMP9), MMP9 (gene 4318)
As to the kind of experiment: BSK_KF3CT_MMP9: BioMAP Diversity Plus: KF3CT Assay for Matrix Metallopeptidase 9 (MMP9) Biomarker Activity (AID 2283074). To be noted: primary human keratinocytes with fibroblasts; actives raise or lower the signal. Put shortly: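 ELISA read-out of MMP-9 at 24 h post-dosing in a co-culture of human skin keratinocytes and foreskin fibroblasts. Gain or loss of signal was fitted in both directions against DMSO.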

Read-out in assay [19]: urokinase plasminogen activator (uPA), PLAU (gene 5328)
As to the kind of experiment: BSK_KF3CT_uPA: BioMAP Diversity Plus: KF3CT Assay for urokinase plasminogen activator (uPA) Biomarker Activity (AID 2283075). To be noted: primary human keratinocytes with fibroblasts; actives raise or lower the signal. Put shortly: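 Skin co-culture (keratinocytes + foreskin fibroblasts), human primary; 24 h post-dose; uPA by ELISA; gain/loss fit vs DMSO baseline.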

Read-out in assay [20]: CD40, CD40 (gene 958)
As to the kind of experiment: BSK_LPS_CD40: BioMAP Diversity Plus: LPS Assay for CD40 Biomarker Activity (AID 2283076). To be noted: primary human HUVEC with PBMC; actives raise or lower the signal. An outline of the steps:
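HUVEC plus PBMC co-culture stimulated with LPS; CD40 quantified by ELISA 24 h after compound dosing. Fitting was bidirectional relative to DMSO. SRB staining of parallel cultures flagged overt cytotoxicity.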

Activity calls are given as the source filed them. How the source made its calls: active means hit-call score of the fitted dose curve at least 0.9, where 1 is the maximum; inactive means score below 0.9.

`CC(=O)OCC(COC(C)=O)OC(C)=O`: the outcome in assay [1], in assay [2], in assay [3], in [4], in [5] and in assay [6] was inactive. The result in assay [7], in [8], in assay [9], in [10], in assay [11] and in assay [12] was inactive. Also, the result in assay [13], in [14], in assay [15], in [16], in [17] and in assay [18] was inactive. Also, the outcome in assay [19] and in [20] was inactive.
In the case of `NC1CCCCC1`, the outcome in assay [1], in assay [2], in [3], in assay [4], in assay [5] and in assay [6] was inactive. Further, the result in assay [7], in assay [8], in assay [9], in [10], in assay [11] and in assay [12] was inactive. Moreover, the outcome in assay [13], in assay [14], in assay [15], in assay [16], in assay [17] and in [18] was inactive. In addition, the result in assay [19] and in [20] was inactive.
The term AC50 denotes the concentration at which the activity in the assay is half-maximal. Regarding `CN(C)C(=O)NC1(c2ccccc2)CCN(CCC[C@]2(c3ccc(Cl)c(Cl)c3)CCCN(C(=O)c3ccccc3)C2)CC1`, the outcome in assay [1], in [2], in [4], in assay [6], in assay [7] and in assay [8] was inactive. Moreover, the outcome in [9], in assay [10], in assay [11], in [12], in [13] and in assay [14] was inactive. Further, the result in assay [15], in assay [16], in assay [17], in assay [18], in assay [19] and in [20] was inactive. Also, the AC50 in assay [3] was 6.29 µM (active).
With `CC(C)OC(=O)C(C)(C)Oc1ccc(C(=O)c2ccc(Cl)cc2)cc1`, the result in [1], in [2], in assay [4], in [5], in assay [6] and in [7] was inactive. Further, the result in assay [8], in [11], in assay [13], in [14], in assay [15] and in [16] was inactive. Besides, the result in assay [17], in [18] and in [19] was inactive. Moreover, the AC50 was 26.4 µM (active) in assay [3], 3.97 µM (active) in assay [10] and 29.4 µM (active) in assay [20].
Turning to `COC(=O)[C@H]1[C@H]2C[C@@H]3c4[nH]c5cc(OC)ccc5c4CCN3C[C@H]2C[C@@H](OC(=O)c2cc(OC)c(OC)c(OC)c2)[C@@H]1OC`, the outcome in assay [1], in assay [2], in assay [4], in assay [5], in assay [6] and in assay [7] was inactive. For the same molecule, the result in assay [8], in assay [11], in [12], in assay [13], in [14] and in assay [15] was inactive. Further, the result in assay [16], in [17], in assay [18] and in [19] was inactive. Also, the half-maximal activity concentration (AC50) was 16.9 µM (active) in [3] and 23.5 µM (active) in assay [20].
Take `NCCOCCOCCN`: the outcome in [1], in assay [2], in assay [4], in [5], in [6] and in assay [7] was inactive. The result in [8], in assay [11], in assay [12], in [13], in [14] and in [15] was inactive. Further, the outcome in assay [16], in [17], in [18], in assay [19] and in [20] was inactive. In addition, the AC50 in assay [3] was 14.6 µM (active).
Turning to `COC(=O)CCC(=O)OC`, the outcome in assay [1], in assay [2], in [3], in assay [4], in assay [5] and in assay [6] was inactive. In addition, the result in [7], in assay [8], in assay [10], in [11], in assay [12] and in assay [13] was inactive. For the same molecule, the outcome in assay [14], in assay [16], in assay [17], in assay [18], in [19] and in assay [20] was inactive.

The record behind these values is PubChem BioAssay (EPA / NIEHS).
